CCT modulator: changes cytosolic chaperonin activity. activity change, % (no concentration beside the values), hits read low. purified chaperonin ATPase assay, HTRF ADP detection, 30 min. 0.3% of 360,000 active. AID 651819; in the data active means activity change below about -30%; further: on the % scale 0 is the no-effect control and ±100 the full control effect
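ATPase activity: ADP formed was measured by HTRF Transcreener (665/615 nm ratio) after 30 min at 37 deg C with 10 uM ATP. Compounds screened at one 76 uM concentration against 40 or 20 nM TRiC in Tris pH 7.4/KCl/MgCl2/DTT buffer.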
Tb PFK inh: inhibitors of T. brucei phosphofructokinase; AID 485367; Potency, µM (top dose mostly 57.5 µM), without a hit: at the top dose activity, negative = inhibition, usual class: inhibitors; T. brucei PFK, ADP-Glo luminescence; O15648; 0.17% of 330,000 active;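 further: potency means the concentration at half of the fitted maximal effect; 0% = uninhibited 1x PFK enzyme wells and -100% = no-enzyme wells; nearly all actives have a fitted effect of over 60% in size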
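In TEA buffer at pH 8.0 with 5 mM MgCl2, enzyme (1.25 nM) converted F6P (0.5 mM) and ATP (0.1 mM) for 45 min at room temperature. ADP product was read by luciferase luminescence.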
TCR act: activators of T cell receptors. primary human leukocytes, anti-CD3, IL-2 HTRF, 48 h. Potency, µM (highest dose often 9.22 µM), inactives show at the top dose activation of IL-2 secretion, hits mostly activators. 330,000 tested, under 10 active. AID 504894; further: % of control where 0% means no effect
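48 hr co-incubation of compounds, a-CD3 beads and primary human leukocytes; IL-2 quantified homogeneously by HTRF with anti-IL-2 K and d2 conjugates.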
ASM inhibitor: human S-ASM enzyme inhibition. P17405. placental ASM, HMU-PC fluorogenic substrate, 60 min. Potency, µM (series often up to 57.5 µM), for inactives: at the highest dose activity change, negative = inhibition, most hits filed as inhibitors. 0.006% of 340,000 active. AID 504937; further: potency means the concentration at half of the fitted maximal effect
Target sequence (P17405 47-631 limits assumed): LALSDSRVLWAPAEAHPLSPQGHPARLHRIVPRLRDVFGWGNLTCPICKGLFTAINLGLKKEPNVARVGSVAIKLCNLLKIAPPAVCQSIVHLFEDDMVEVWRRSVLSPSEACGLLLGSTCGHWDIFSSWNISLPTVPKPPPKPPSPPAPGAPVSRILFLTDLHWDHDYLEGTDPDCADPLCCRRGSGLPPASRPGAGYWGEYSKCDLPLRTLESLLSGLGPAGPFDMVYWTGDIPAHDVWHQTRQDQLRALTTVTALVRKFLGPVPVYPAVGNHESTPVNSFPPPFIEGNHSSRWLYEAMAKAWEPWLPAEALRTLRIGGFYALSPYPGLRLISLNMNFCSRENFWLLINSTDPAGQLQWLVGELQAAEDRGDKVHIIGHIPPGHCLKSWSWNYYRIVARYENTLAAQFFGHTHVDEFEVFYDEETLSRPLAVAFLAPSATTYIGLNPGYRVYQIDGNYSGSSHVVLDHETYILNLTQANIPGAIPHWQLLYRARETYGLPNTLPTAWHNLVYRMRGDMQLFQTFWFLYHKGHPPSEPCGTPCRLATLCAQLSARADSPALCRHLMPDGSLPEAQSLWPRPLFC
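Fluorescence read-out (Ex 386 nm, Em 447 nm) after stopping the reaction at pH 10. Enzyme: ASM from human placenta; substrate HMU-PC0, 9 uM final; 60 min, 37 °C. Compound preincubation 10 min, ambient temperature.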
BCR signal inh: blocks chronic active B-cell receptor signaling. ABC-DLBCL IkBa-CBG/CBR reporter, luminescence ratio, 4 h. Potency, µM (titrated, usually from 46.1 µM), for the others: top-dose activity change, negative = inhibition, hits mostly inhibitors. 0.05% of 340,000 active. AID 493014; active means well fitted inhibition curve with a large enough effect in the signal ratio, with a control signal flat, not every such curve was filed as active; inconclusive means small, poorly fitted or top-dose-only effect, or effect the other way, or a change in a side signal; the % refers to the signal ratio;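 further: potency means the concentration at half of the fitted maximal effect; plate controls were basal doxycycline-induced cells for no effect and cells given 10 µM MG132 for full effect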
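TMD8 human ABC-DLBCL cells with doxycycline-inducible IκBα–green luciferase fusion and unfused red luciferase, in 0.5% FBS medium; compounds up to 46 uM, 4 h at 37C. Green/red luminescence ratio, filter-overlap corrected, fitted to concentration-response curves.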
* hit, by the source's call; i = inactive; ? = inconclusive; / = no result given; [ ] = remark or other dose. Rows were chosen to be rich in hits. Some 0.49% of all compounds tested hit in one or more screens of this group. Unless noted, the call rests on the fitted dose curve; in most records, active means well fitted curve in the direction sought with a large enough effect; inconclusive means small, poorly fitted or top-dose-only effect, or another doubt; inactive means no such curve, though single readings can be large; an effect the other way counts as inactive or inconclusive.

SMILES	CCT modulator	Tb PFK inh	TCR act	ASM inhibitor	BCR signal inh
CCOc1ccc(-c2cc(C(=O)N3CCN(c4cccc(C(F)(F)F)c4)CC3)c3ccccc3n2)cc1	/	/	/	/	0.3%
Cc1ccccc1OCCNc1ccc(C(F)(F)F)cc1[N+](=O)[O-]	-52.8*	0.1%	-5.6%	-15.4%	?
CCC(=O)NC(c1cccs1)c1cc(Br)c2cccnc2c1O (stereo unspecified)	/	2.4%	/	/	?
CCOc1ccc(N(CC(=O)Nc2ccccc2OC)S(=O)(=O)c2ccccc2)cc1	-9.0	3.6%	/	-1.0%	15.8µM*
CNC(=O)C[C@H]1C(=O)N(CCc2ccccc2)C[C@@H]1c1ccc(OC)cc1	-2.3	/	/	/	/
Clc1ccc(C2=Nn3c(nnc3-c3cc(-c4ccccc4)n[nH]3)SC2)cc1	-0.8	-7.4%	/	-18.2%	5.17µM*
CC1CCC(NC(=O)c2ccc3c(c2)N(Cc2cccc(F)c2)C(=O)c2ccccc2S3)CC1 (stereo unspecified)	/	/	/	/	-21.4%
CC1Cc2ccccc2N1C(=O)CN1C(=O)COc2ccccc21 (stereo unspecified)	-0.4	1.1%	/	2.9%	2.1%
COc1ccc(NC(=O)CN2CCN(c3ccc(C)cc3C)CC2)cc1	-54.9*	2.8%	/	-1.9%	-7.2%
O=C(O)c1ccnc2c(O)cccc12	/	-13.4%	/	/	-12.7%
COc1ccccc1-c1noc2c1C(=O)N(Cc1cn(C3CCCC3)nn1)CC2	-37.5*	/	/	/	/
COc1cc(Cn2c(=O)c3c(OC)c(C)cnc3n(C)c2=O)cc(OC)c1	-51.9*	-18.2%	-3.9%	2.2%	-1.3%
COc1ccc(NC(=O)CSc2nnc(CCC(=O)O)c(=O)n2N)cc1	-56.1*	-3.8%	-0.6%	6.8%	0.8%
COc1ccc(CCNC(=O)CN2C(=O)COc3ccccc32)cc1OC	/	/	/	/	-8.4%
COc1cc(/C=C2\SC(c3ccc(C)cc3)=NC2=O)ccc1O	0.0	1.1%	2.9%	-17.6%	-10.3%
CCN(CC)C(=O)c1sc2c(c1C)c(=O)n(-c1ccc(Cl)c(Cl)c1)c(=O)n2Cc1ccccc1C#N	/	/	/	/	11.7%
Cc1ccc(O)c(CO)n1	-1.3	0.4%	0.0%	3.9%	0.8%
Cc1ccc(NC(=O)c2ccc(S(=O)(=O)N3CCOCC3)cc2)c(C)c1	1.0	0.9%	4.1%	-1.5%	?
O=[N+]([O-])c1ccc(/C=N/N2CCN(Cc3ccccc3)CC2)cc1	-105.1*	0.5%	1.9%	-14.6%	-0.2%
Cc1cc(=O)oc2c(C)c(OCC(=O)N3CCN(c4cccc(Cl)c4)CC3)ccc12	1.9	21.3µM*	-2.3%	-9.8%	14.2%
Cc1c(C(=O)c2ccc(F)cc2)c2ccccn2c1CCc1ccccn1	0.1	0.5%	6.2%	-10.7%	0.0%
O=C(O)c1ccc(CSc2nnc(-c3ccco3)o2)cc1	0.3	2.6%	2.9%	3.7%	18.4µM*
COc1ccc(N2CCN(CCCNC(=O)C3CCC(CNc4nc(=S)[nH]c5ccccc45)CC3)CC2)cc1 (stereo unspecified)	0.9	2.0%	-12.0%	-1.0%	-13.7%
COc1ccc(CCn2c(C)cc3c(c2=O)C(c2ccncc2)C(C#N)=C(N)O3)cc1OC (stereo unspecified)	-35.5*	-6.5%	2.6%	3.9%	?
CC(C)(C)[C@H](NC(=O)c1ccc(N)c(Cl)c1)C(=O)N1CCC[C@H]1C(=O)N[C@H](C#N)Cc1nn[nH]n1	/	8.7%	/	/	-11.5%
SMILES	CCT modulator	Tb PFK inh	TCR act	ASM inhibitor	BCR signal inh
Cc1sc2ncnc(N)c2c1C	-55.3*	0.0%	-18.4%	2.6%	-3.9%
CC1CCCN(c2ncnc3c2cnn3-c2ccc(F)cc2)C1 (stereo unspecified)	/	/	/	/	14.0%
Cc1ccc(-c2csc3ncnc(-n4nc(C)cc4N)c23)cc1	-95.1*	-1.6%	4.6%	-0.6%	-0.5%
NNC(=O)/C(=C/c1cccs1)NC(=O)c1ccccc1Cl	-4.4	0.8%	/	2.1%	11.2µM*
O=C(COC(=O)Cc1ccccc1F)Nc1ccc(Cl)cn1	-32.8*	3.1%	1.2%	0.7%	?
COc1ccc([C@]23Cc4cc(OC)c(OC)cc4C(O2)c2c(cc(-c4ccccc4)oc2=O)O3)cc1	/	0.2%[11.5 µM]	/	/	14.2%[9.22 µM]
CCOC(=O)c1cnn(-c2ccc(NS(=O)(=O)c3ccc(Cl)cc3)cc2)c1C(F)(F)F	-97.7*	0.6%	-1.3%	-4.7%	?
Cc1ccc(N(C(=O)c2csnn2)C(C(=O)NC2CCCCC2)c2ccccn2)c(C)c1 (stereo unspecified)	-31.7*	-0.1%	0.2%	-5.9%	-5.6%
O=C(CSc1ccc2nc(-c3ccccc3)cn2n1)Nc1ccccc1	/	/	/	/	16.0%
CC(C)(C)c1ccc(OCC(O)CN2CCc3ccccc3C2)cc1 (stereo unspecified)	-57.5*	/	-0.6%	2.6%	/
Cc1c(Cl)cccc1-n1c(SCC(=O)NCc2ccccc2)nc2n[nH]c(C)c2c1=N	/	/	/	/	-15.8%
CCOc1cc(NC(=O)CCl)c(OCC)cc1NC(=O)CCl	-1.0	1.4%	3.3%	-0.5%	14.1µM*
Cc1ccc(C(=O)N/N=c2\oc3ccccc3cc2C(N)=O)cc1	-30.2*	16.5%	5.3%	-4.1%	4.4%
COc1cc(C)ccc1NC(=O)c1ccc(S(=O)(=O)N2CCOCC2)cc1	-30.1*	-2.7%	2.3%	0.7%	-1.1%
CC(=O)Nc1ccc(NC2=Nc3ccccc3N3C2=Nc2c(c(C)nn2-c2ccccc2)C3c2ccccc2)cc1 (stereo unspecified)	-1.1	2.7%	2.6%	5.0%	?
CCOc1ccc(C(=O)COC(=O)c2cc(=O)[nH]c3ccccc23)cc1	-1.0	3.8%	3.2%	21.0%	-10.1%
COc1ccc([C@]23Cc4cc(OC)c(OC)cc4C(O2)c2c(cc(C)oc2=O)O3)cc1	/	0.6%[11.5 µM]	/	/	9.8%[9.22 µM]
CCOc1cccc(CNCc2ccc(C(=O)O)cc2)c1	-70.4*	0.4%	-176.0%	2.4%	-6.7%
CC(C)N(C(=O)[C@H]1C[C@H](CC(=O)NC(C)(C)C)C(=O)N2CCc3c([nH]c4cc(-c5ccco5)ccc34)[C@]12C)C(C)C	-41.5*	-4.7%	1.5%[46.1 µM]	?	?
CCCCNC(=O)CCCCCNS(=O)(=O)c1ccc(OC)cc1	-40.8*	-1.0%	/	0.2%	-0.7%
CCC1Oc2ccccc2N(CC(=O)NCc2cc(OC)ccc2OC)C1=O (stereo unspecified)	/	/	/	/	-3.9%
O=CN/C=C/c1cc(O)ccc1O	-0.1	30.1µM*	2.1%	0.4%	?
O=c1c2ccccc2c(C=NCCCN2CCOCC2)c(O)n1Cc1ccc2c(c1)OCO2	-37.9*	4.8%	4.2%	-0.3%	?
CNC(=O)c1ccc(-c2nc(-c3ccccc3)cs2)cc1	-45.1*	-1.8%	-0.3%	-2.1%	?
Cc1ccc(-c2c(C(=O)N/N=C/c3c[nH]c4ccccc34)nnn2-c2nonc2N)cc1	-73.6*	1.3%	2.5%	2.5%	?
